Measurements reported in PubChem BioAssay (Tox21).
Results filed as inconclusive are left out. A call without a number means that no potency is given here. Calls of active or inactive are those of the source. Unless noted, calls follow the shape of the dose curve; as a rule, active = well fitted curve in the direction sought with a large enough effect in the repeat runs; inconclusive = weak or mixed curves; inactive = no such curve, though single readings can be large; an effect the other way counts as inactive or inconclusive.

Columns and labels:
[1] = qHTS assay to identify small molecule agonists of the RXR signaling pathway - cell viability counter screen (AID 1159529); also: nearly all actives have a fitted effect of over 50% in size; also: potency is read from the fitted curve at half-maximal effect
Outline: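 CellTiter-Glo luminescence gave viability in the wells also read for beta-lactamase. Cells (RXR-alpha-UAS-bla HEK 293T, 2% charcoal-stripped FBS medium) had 5 hr plating, then 16 hr compound exposure at 37 C; tetraoctyl ammonium bromide served as positive control.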

[2] = qHTS assay to identify small molecule antagonists of the retinoid acid receptor (RAR) signaling pathway - cell viability counter screen (AID 1159551); also: nearly all actives have a fitted effect of over 35% in size; also: potency is read from the fitted curve at half-maximal effect
Outline: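 ATP-based viability, C3RL4 cells, 6 h at 37 C with 1 uM final retinol co-added after compound; luminescence read 30 min post CellTiter-Glo, RT.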

[3] = qHTS assay to identify small molecule antagonists of the retinoic acid receptor (RAR) signaling pathway (AID 1159552; also: nearly all actives have a fitted effect of over 50% in size; also: potency is read from the fitted curve at half-maximal effect)
Outline: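 Luminescent RARE reporter read-out in C3RL4 cells: 6 hr co-treatment at 37 C of test compounds with retinol at 1 uM final. Cells plated overnight beforehand; luciferase reagent incubated 30 min at room temperature before reading.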

[4] = qHTS assay to identify small molecule agonists of the retinoic acid receptor (RAR) signaling pathway (AID 1159553); also: potency is read from the fitted curve at half-maximal effect
Outline: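 Quantitative high-throughput format: the Tox21 10K library was tested on C3RL4 RARE-luciferase cells for 6 hr at 37 C and 5% CO2, with luminescence measured after a 30 min room-temperature reagent step.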

[5] = qHTS assay to identify small molecule antagonists of the estrogen related receptor (ERR) signaling pathway from Tox21 library - cell viability counter screen (AID 1224834); also: nearly all actives have a fitted effect of over 30% in size; also: potency is read from the fitted curve at half-maximal effect
Outline: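 Compounds in DMSO were pinned onto ERR cells that had been incubated for 6 h, and the plates were held at 37 C for 17.5 h. CellTiter-Fluor reagent was then added and fluorescence was measured after 30 min.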

[6] = target: Luciferin 4-monooxygenase (Photinus pyralis) (UniProt P08659); assay: qHTS assay to identify small molecule inhibitors of firefly luciferase (AID 1224835); also: nearly all actives have a fitted effect of over 25% in size; also: potency is read from the fitted curve at half-maximal effect
Outline: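 Inhibition of purified Photinus luciferase is measured by luminescence. Substrate levels (D-luciferin, ATP) sit at their KM values. Each compound is tested in a concentration series.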

[7] = qHTS assay to identify small molecule antagonists of the constitutive androstane receptor (CAR) signaling pathway - cell viability counter screen (AID 1224837); also: nearly all actives have a fitted effect of over 45% in size; also: potency is read from the fitted curve at half-maximal effect
Outline: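 Cells are seeded, rested 4 hr at 37 C/5% CO2, dosed with compound (15-point series) and 50 nM CITCO, incubated a further 23 hr, and then CellTiter-Fluor reagent is added before fluorescence is read. The line is HepG2 with stable hCAR and CYP2B6-2.2kb.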

[8] = target: Nuclear receptor subfamily 1 group I member 3 (Homo sapiens) (UniProt Q14994); assay: qHTS assay to identify small molecule antagonists of the constitutive androstane receptor (CAR) signaling pathway (AID 1224838);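 also: HepG2 cells stably expressing hCAR with CYP2B6 luciferase reporter stimulated by CITCO; nearly all actives have a fitted effect of over 40% in size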
Outline: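 Luminescence from a CYP2B6-2.2kb promoter reporter in hCAR-expressing HepG2 cells reflects CAR signaling. Cells received compounds at 15 concentrations and 50 nM CITCO (final), then incubated 24 h at 37 C/5% CO2.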

[9] = target: Nuclear receptor subfamily 1 group I member 3 (Homo sapiens) (UniProt Q14994); assay: qHTS assay to identify small molecule agonists of the constitutive androstane receptor (CAR) signaling pathway (AID 1224839); also: nearly all actives have a fitted effect of over 15% in size; also: potency is read from the fitted curve at half-maximal effect
Outline: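 Luminescent ONE-Glo read-out after 24 hr, 37 C exposure of double-stable HepG2-CYP2B6-hCAR reporter cells to a 15-point compound series, in the presence of 0.75 uM PK11195 (final).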

[10] = qHTS assay to identify small molecule agonists of the estrogen related receptor signaling pathway with the pleiotropic PPARgamma coactivator (PGC) from Tox21 10K library (AID 1224842); also: nearly all actives have a fitted effect of over 15% in size
Outline: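 Luminescence from One-Glo (30 min, room temperature) measured after PGC/ERR cells had 18 h at 37 C with pinned compound (23 nL in DMSO). Cells had been seeded at 2,000 per well and pre-incubated 6 h.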

[11] = target: Thyrotropin receptor (Homo sapiens) (UniProt P16473); assay: qHTS assay to identify small molecule agonists of the thyroid stimulating hormone receptor (TSHR) signaling pathway (AID 1224843; calls by dose curve; also: nearly all actives have a fitted effect of over 45% in size; also: potency is read from the fitted curve at half-maximal effect)
Outline: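 A cell-based cAMP HTRF format was run in TSHR-transfected HEK293 cells, 800 per well. Treatment: 30 min, room temperature. Detection: 1 h with labelled cAMP and anti-cAMP cryptate. Concentration-response over 15 points, three replicates.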

[12] = qHTS assay to identify small molecule antagonists of the estrogen related receptor signaling pathway with the pleiotropic PPARgamma coactivator (PGC) from Tox21 10K library (AID 1224841; call rule not given here; also: actives are mostly falling curves and most rising ones were filed inactive; nearly all actives have a fitted effect of over 50% in size; also: potency is read from the fitted curve at half-maximal effect)
Outline: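 Cells stably carrying the PGC/ERR reporter, seeded at 2,000 per well, received pin-transferred compounds 6 h post-plating. Exposure lasted 18 h at 37 C. Signal: One-Glo luminescence.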

[13] = qHTS assay to identify small molecule agonists of the constitutive androstane receptor (CAR) signaling pathway - cell viability counter screen (AID 1224836); also: series mostly up to about 92 µM; nearly all actives have a fitted effect of over 45% in size
Outline: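 Cell viability multiplexed with the CAR agonist screen: CellTiter-Fluor fluorescence after 23 hr at 37 C. HepG2-CYP2B6-hCAR cells got compounds at 15 concentrations with PK11195 at 0.75 uM final.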

[14] = qHTS assay to identify small molecule antagonists of the estrogen related receptor signaling pathway with the pleiotropic PPARgamma coactivator (PGC) from Tox21 10K library - cell viability counter screen (AID 1224840; active = well fitted cell-killing curve with a large enough effect in the repeat runs, not every such curve was filed as active; also: nearly all actives have a fitted effect of over 40% in size)
Outline: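 Cell viability is measured by CellTiter-Fluor fluorescence in PGC/ERR cells that receive compounds after a 6-hour attachment period and are then incubated 17.5 hours at 37 C.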

Sequence of Thyrotropin receptor (Homo sapiens) (P16473 whole entry, looked up): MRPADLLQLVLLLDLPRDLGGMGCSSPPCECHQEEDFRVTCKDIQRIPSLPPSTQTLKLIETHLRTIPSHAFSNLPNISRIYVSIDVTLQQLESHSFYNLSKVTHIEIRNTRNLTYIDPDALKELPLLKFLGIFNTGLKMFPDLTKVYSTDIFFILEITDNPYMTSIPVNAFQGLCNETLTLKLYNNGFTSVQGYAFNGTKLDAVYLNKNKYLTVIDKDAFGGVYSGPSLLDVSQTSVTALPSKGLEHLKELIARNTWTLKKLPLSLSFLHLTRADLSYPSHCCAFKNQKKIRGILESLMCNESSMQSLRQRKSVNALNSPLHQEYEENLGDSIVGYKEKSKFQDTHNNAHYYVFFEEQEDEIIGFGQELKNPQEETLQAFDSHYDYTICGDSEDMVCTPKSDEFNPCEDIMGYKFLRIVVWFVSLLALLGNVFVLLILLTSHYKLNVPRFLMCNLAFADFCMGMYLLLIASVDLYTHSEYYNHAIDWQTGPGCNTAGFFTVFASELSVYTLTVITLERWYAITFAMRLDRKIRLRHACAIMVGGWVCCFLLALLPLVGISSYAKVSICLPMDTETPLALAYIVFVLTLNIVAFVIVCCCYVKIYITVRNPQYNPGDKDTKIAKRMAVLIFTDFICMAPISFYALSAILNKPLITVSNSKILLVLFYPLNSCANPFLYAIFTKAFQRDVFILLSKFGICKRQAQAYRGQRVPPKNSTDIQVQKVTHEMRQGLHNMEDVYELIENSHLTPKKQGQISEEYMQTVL
Sequence of Nuclear receptor subfamily 1 group I member 3 (Homo sapiens) (Q14994 whole entry, looked up): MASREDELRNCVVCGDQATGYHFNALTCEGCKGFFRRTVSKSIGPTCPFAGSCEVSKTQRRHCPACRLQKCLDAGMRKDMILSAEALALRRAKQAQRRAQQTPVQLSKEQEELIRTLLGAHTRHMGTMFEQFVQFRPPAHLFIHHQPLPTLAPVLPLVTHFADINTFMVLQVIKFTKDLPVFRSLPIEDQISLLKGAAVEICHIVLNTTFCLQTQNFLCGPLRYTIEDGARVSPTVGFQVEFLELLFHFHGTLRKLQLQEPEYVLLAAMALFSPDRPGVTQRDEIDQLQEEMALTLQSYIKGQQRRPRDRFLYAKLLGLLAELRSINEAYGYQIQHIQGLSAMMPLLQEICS
Sequence of Luciferin 4-monooxygenase (Photinus pyralis) (P08659 whole entry, looked up): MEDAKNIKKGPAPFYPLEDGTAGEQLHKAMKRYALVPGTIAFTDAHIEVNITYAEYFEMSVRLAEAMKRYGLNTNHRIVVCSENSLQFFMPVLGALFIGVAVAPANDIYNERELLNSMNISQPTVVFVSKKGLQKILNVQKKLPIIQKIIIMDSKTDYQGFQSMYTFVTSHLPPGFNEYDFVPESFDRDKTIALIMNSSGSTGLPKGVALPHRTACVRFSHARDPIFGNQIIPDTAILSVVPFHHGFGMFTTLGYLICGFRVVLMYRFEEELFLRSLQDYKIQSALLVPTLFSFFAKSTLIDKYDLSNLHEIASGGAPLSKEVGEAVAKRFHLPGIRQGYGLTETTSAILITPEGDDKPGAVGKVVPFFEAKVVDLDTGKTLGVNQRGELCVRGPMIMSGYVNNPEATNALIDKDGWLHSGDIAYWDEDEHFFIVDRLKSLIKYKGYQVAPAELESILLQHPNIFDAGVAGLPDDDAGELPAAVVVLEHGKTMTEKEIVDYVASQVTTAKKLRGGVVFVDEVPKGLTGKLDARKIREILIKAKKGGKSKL

Compound | Potency [1] | Potency [2] | Potency [3] | Potency [4] | Potency [5] | Potency [6] | Potency [7] | Potency [8] | Potency [9] | outcome [10] | Potency [11] | Potency [12] | Potency [13] | Potency [14]
C=CCC1=C(C)[C@@H](OC(=O)[C@@H]2[C@@H](C=C(C)C)C2(C)C)CC1=O | 21.9 µM (active) | 54.5 µM (active) | 27.3 µM (active) | inactive | 54.5 µM (active) | inactive | inactive | inactive | 24.3 µM (active) | inactive | inactive |  |  | 
Fc1ccc(C2(Cn3cncn3)OC2c2ccccc2Cl)cc1 (stereo unspecified) | inactive | inactive | inactive | inactive |  | inactive | inactive | inactive | inactive | inactive | inactive | 38.6 µM (active) |  | 
[O]=[Cd] | inactive | inactive |  |  | inactive | inactive | inactive |  |  | inactive | inactive |  | inactive | inactive
Nc1cc2c3c(c1)C(c1ccccc1)=N[C@@H](NC(=O)c1cccnc1)C(=O)N3CC2 | inactive | inactive |  |  | inactive | inactive | inactive | inactive | inactive |  | inactive |  | inactive | inactive
CC1CN1P(=O)(N1CC1C)N1CC1C (stereo unspecified) | inactive | inactive |  |  | inactive | inactive | inactive | inactive | inactive |  |  |  | inactive | inactive
O=C(Cc1ccccc1)OCc1ccccc1 | inactive | inactive |  | 61.6 µM (active) | inactive | 20.2 µM (active) | inactive | inactive | inactive |  | inactive |  | inactive | 
CCOP(=S)(OCC)Oc1nc(Cl)n(C(C)C)n1 | inactive | inactive | inactive | inactive | inactive |  | inactive |  |  |  | inactive |  | inactive | inactive
O=S(=O)(O)C(F)(F)C(F)(F)C(F)(F)C(F)(F)C(F)(F)C(F)(F)F | inactive | inactive |  |  | inactive | inactive | inactive | inactive | inactive |  | inactive |  | inactive | inactive
COc1cc(C[C@@H](C)N)c(OC)cc1C | inactive | inactive |  |  | inactive | inactive | inactive | inactive | inactive | inactive | inactive | inactive | inactive | inactive
CC1CCCCC1NC(=O)Nc1ccccc1 (stereo unspecified) | inactive | inactive |  |  | inactive | 35.6 µM (active) | inactive | inactive | 30.6 µM (active) | inactive | inactive | inactive | inactive | 
O=[N+]([O-])c1cccc2c([N+](=O)[O-])cccc12 | inactive | inactive |  | inactive | 61.4 µM (active) | inactive |  | inactive |  | inactive | inactive | 34.6 µM (active) |  | 
CC1(C)COP(Oc2ccccc2)OC1 | inactive | inactive |  | inactive | inactive | inactive | inactive | inactive | inactive | inactive | inactive | inactive | inactive | inactive
N#CC(O)c1ccccc1 (stereo unspecified) | inactive | inactive |  |  | inactive | inactive | inactive | inactive | inactive |  | inactive |  | inactive | inactive
CCOC(=O)NC(=S)Nc1ccccc1NC(=S)NC(=O)OCC | inactive | inactive | inactive |  | inactive | inactive | inactive |  |  | inactive |  | inactive | inactive | inactive
O=[N+]([O-])c1ccc2c3c(cccc13)CC2 | inactive | inactive |  | inactive | inactive | inactive | inactive |  |  |  | inactive |  | inactive | inactive
CCOc1nc(C(Cl)(Cl)Cl)ns1 | inactive | inactive |  | inactive | inactive | inactive | inactive | inactive | inactive | inactive | inactive | inactive | inactive | inactive
CCOP(=S)(OCC)SCSc1ccc(Cl)cc1 | inactive | inactive |  | inactive | inactive | inactive | inactive | inactive | 27.3 µM (active) |  |  |  | inactive | inactive

Compound | Potency [1] | Potency [2] | Potency [3] | Potency [4] | Potency [5] | Potency [6] | Potency [7] | Potency [8] | Potency [9] | outcome [10] | Potency [11] | Potency [12] | Potency [13] | Potency [14]
O=CNC(N1CCN(C(NC=O)C(Cl)(Cl)Cl)CC1)C(Cl)(Cl)Cl (stereo unspecified) | inactive | inactive |  |  | inactive | inactive | inactive | inactive | inactive | inactive | inactive | inactive | inactive | inactive
[As]#[In] | inactive | inactive |  |  | inactive | inactive | inactive | inactive | inactive | inactive | inactive | inactive | inactive | 
[Cl][Sn]([Cl])([Cl])[Cl] | inactive | inactive |  |  | inactive | inactive | inactive | inactive | inactive |  |  |  | inactive | inactive
BrCCCCCCBr | inactive | inactive | inactive | inactive | inactive |  | inactive | inactive | inactive |  | inactive |  | inactive | 
CC(C1CC1)C(O)(Cn1cncn1)c1ccc(Cl)cc1 (stereo unspecified) | inactive | inactive | inactive | inactive | inactive | inactive | inactive |  |  |  | inactive |  | inactive | inactive
C=C(C)[C@@H]1CC=C(C=O)CC1 | inactive | inactive |  |  | inactive | inactive | inactive |  |  | inactive | inactive | inactive | inactive | inactive
CCS(=O)(=O)CCSP(=O)(OC)OC | inactive | inactive |  | inactive | inactive | inactive | inactive | inactive | inactive | inactive | inactive | inactive | inactive | 
CC(C)(C)OC(=O)c1ncn2c1[C@@H]1CCCN1C(=O)c1c(Br)cccc1-2 | inactive | inactive | inactive | inactive |  | inactive | inactive | inactive | inactive | inactive | inactive |  | inactive | inactive
O=C(Nc1ccccc1)N(Cc1ccc(Cl)cc1)C1CCCC1 | inactive | inactive |  | inactive | 48.6 µM (active) | inactive | 61.1 µM (active) |  |  | inactive | 48.6 µM (active) |  |  | 
CCNc1nc(NC(C)C)nc(OC)n1 | inactive | inactive |  |  | inactive | inactive | inactive |  |  | inactive | inactive | inactive | inactive | inactive
O=C(Nc1ccccc1)c1ccccc1I | inactive | inactive | inactive |  | inactive | inactive | inactive | inactive | 61.1 µM (active) |  | inactive |  | inactive | inactive
CCCCOC(=O)[C@@H](C)Oc1ccc(Oc2ccc(C#N)cc2F)cc1 | inactive | inactive |  |  | inactive | inactive | inactive | inactive | inactive | inactive |  | inactive | inactive | inactive
CC1(C)C(=O)NC(=O)NC1=O | inactive | inactive |  |  | inactive | inactive | inactive | inactive | inactive | inactive | inactive | inactive | inactive | inactive
CC1=NNC(=O)N(/N=C/c2cccnc2)C1 | inactive | inactive | inactive |  | inactive | inactive | inactive |  |  | inactive | inactive | inactive | inactive | inactive
CCOC(=O)CP(=O)(OCC)OCC | inactive | inactive |  |  | inactive | inactive | inactive |  |  | inactive | inactive | inactive | inactive | inactive
C[C@]12CC[C@H]3[C@@H](CCC4=CC(=O)CC[C@@]43C)[C@@H]1CC[C@@H]2C(=O)O |  |  |  | inactive | inactive | inactive | inactive | inactive | inactive | inactive | inactive | inactive | inactive | inactive
